Only some compounds are listed: those with a hit (about 21% of all), similar ones and a draw of the others.
DT40 TDP1 CPT: growth inhibition of DT40 Tdp1-/-;hTDP1 cells with camptothecin (screen for TDP1 inhibitors). chicken DT40 Tdp1-/-;hTDP1 cells + 20 nM CPT, ATP luminescence, 48 h. actives 12% (n = 420,000). Potency, µM (series often up to 46.2 µM), for inactives: at the highest dose activity change, negative = growth inhibition, hits mostly inhibitors; further: potency means the concentration at half of the fitted maximal effect; on the % scale 0 is the no-effect control and ±100 the full control effect; nearly all actives have a fitted effect of over 55% in size
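Chicken DT40 Tdp1-/- cells stably complemented with human TDP1 were seeded at 400 cells/well in medium containing 20 nM camptothecin, exposed to pin-transferred compounds, and grown at 37 °C for at least 48 hr. Viability was read as ATP luminescence.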
D3 ag: activates the human D3 dopamine receptor. P35462. D3R DiscoveRx beta-arrestin cells, luminescence, 90 min. max activation, %. actives 0.58% (n = 410,000). AID 652048; in the data active means max activation above about 30%; further: 0% is about no effect
Target sequence (P35462 whole entry, looked up): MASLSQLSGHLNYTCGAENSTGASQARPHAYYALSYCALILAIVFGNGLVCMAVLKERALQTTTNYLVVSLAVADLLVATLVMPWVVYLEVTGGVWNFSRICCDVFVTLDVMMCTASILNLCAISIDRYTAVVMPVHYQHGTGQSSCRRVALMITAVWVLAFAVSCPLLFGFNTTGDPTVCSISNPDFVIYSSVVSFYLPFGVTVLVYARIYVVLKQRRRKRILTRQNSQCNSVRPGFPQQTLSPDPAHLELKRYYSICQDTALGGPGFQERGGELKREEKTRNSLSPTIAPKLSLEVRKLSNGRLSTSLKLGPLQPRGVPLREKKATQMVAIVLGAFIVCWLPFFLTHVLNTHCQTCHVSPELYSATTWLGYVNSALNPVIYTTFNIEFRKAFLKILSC
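Agonist-mode cell screen: cells plated at 1500/well and incubated overnight at 37 °C, then exposed to library compounds for 90 min at 37 °C. Detection reagent was added for 30–60 min at room temperature, and luminescence was read.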
ClpP mod: qHTS Assay for Activators of ClpP | ATP-dependent Clp protease proteolytic subunit (Bacillus subtilis (strain 168)), P80244 | purified B. subtilis ClpP, FRET peptide cleavage, 20 min | Potency, µM (doses to about 57.5 µM), for inactives: at the top dose activity change, negative = active | actives 1.9% (n = 340,000) | AID 651965, 2013; active means well fitted falling curve with a large enough effect; inconclusive means small, poorly fitted or top-dose-only effect; inactive means no such curve, though single readings can be large or run the other way; further: potency means the concentration at half of the fitted maximal effect; the source files actives as falling curves though it sought activators and does not explain the sign; nearly all actives have a fitted effect of over 65% in size
Target sequence (P80244 whole entry, looked up): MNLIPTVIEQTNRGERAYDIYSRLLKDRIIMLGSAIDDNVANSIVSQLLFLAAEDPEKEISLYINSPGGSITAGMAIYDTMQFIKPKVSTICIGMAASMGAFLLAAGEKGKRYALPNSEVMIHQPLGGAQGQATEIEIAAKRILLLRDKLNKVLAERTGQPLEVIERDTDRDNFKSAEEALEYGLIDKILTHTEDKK
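FRET quenching reversal measured ClpP activation: 10 microg/mL B. subtilis ClpP at pH 8 with the FRET-FV decapeptide, read at 430 nm after 320 nm excitation. The 20-min minus 0-min signal was scaled between DMSO/no-enzyme wells and ADEP (5.8 microM final).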
DT40 TDP1 no CPT: qHTS for Inhibitors of human tyrosyl-DNA phosphodiesterase 1 (TDP1): qHTS in cells in absence of CPT; DT40 Tdp1-/- hTDP1 cells, no CPT, ATP luminescence, 48 h; actives 15% (n = 420,000); Potency, µM (series often up to 46.2 µM), inactives show at the highest dose activity change, negative = growth inhibition, hits mostly inhibitors; further: potency means the concentration at half of the fitted maximal effect; on the % scale 0 is the no-effect control and ±100 the full control effect; nearly all actives have a fitted effect of over 55% in size
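DT40 Tdp1-/-;hTDP1 cells, no CPT (DMSO vehicle only), 400 cells/well; compounds pin-transferred; ≥48 hr, 37 °C; CellTiter-Glo 30 min RT dark, luminescence read.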
IL1B secr inh: blocks inflammasome-driven IL-1 beta release; AID 743279; activity change, % at 57.5 µM; actives 4.7% (n = 360,000); THP-1 LPS/ATP IL-1B secretion, AlphaLISA, 16 h; active compounds read low; in the data active means activity change below about -50%; inconclusive means mostly about -30% to -49%; further: on the % scale 0 is the no-effect control and ±100 the full control effect
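Secreted IL-1B measured by AlphaLISA bead assay after 16 h compound exposure of THP-1 cells; compounds (final up to 57.5 uM) added 1 h before LPS (250 ng/mL) and ATP (1.25 mM) stimulation; lower signal means less secretion.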
DRD3 antagonist: blocks the human D3 dopamine receptor; AID 652054; actives 2.5% (n = 360,000); D3R cells, DiscoveRx beta-arrestin luminescence, antagonist mode; active compounds read low; max response, negative = inhibition, %; P35462; in the data active means max response below about -50%; inconclusive means no clear call, values can overlap the other calls; further: on the % scale 0 is the no-effect control and ±100 the full control effect
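Cells expressing the human receptor were seeded at 1500 cells/well, incubated overnight at 37 degrees C in 5% CO2, then exposed to library compounds with dopamine controls for 90 minutes at 37 degrees C before luminescent detection.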
Numbers without * were called inactive; ? = inconclusive; . = no result given; [ ] = another dose, or the depositor's remark. Unless noted, the call rests on the fitted dose curve; in most records, active means well fitted inhibition curve with a large enough effect; inconclusive means small, poorly fitted or top-dose-only effect; inactive means flat fitted curve, though single readings scatter.

SMILES | DT40 TDP1 CPT | D3 ag | ClpP mod | DT40 TDP1 no CPT | IL1B secr inh | DRD3 antagonist
COc1ccccc1-c1cc(C(F)(F)F)nc(N2CCOCC2)n1 | 5% | -2 | -30% | -15% | 21 | 15
Cc1cc(=O)c(C(=O)O)nn1-c1ccc(Cl)cc1 | -1% | 0 | 0% | 3% | 5 | 10
COCCN1CCC(CNCc2cn(-c3cc(C)ccc3C)nc2-c2ccccc2)C1 (stereo not drawn) | ? | -4 | -3% | 6.5µM* | -24 | -13
O=C(Nc1ccccc1)Nc1cccc(Cl)c1 | 14µM* | -19 | -1% | 11µM* | ? | -8
O=S(=O)(c1ccc(-c2cnc(C3CC3)o2)cc1)N1CCN(c2ccccc2F)CC1 | ? | -17 | 28µM* | -13% | . | .
CCC(=O)N1c2ccccc2CC1C(=O)NCCCN1CCN(c2ccc(F)cc2)CC1 (stereo not drawn) | ? | -28 | 1% | ? | . | .
COc1ccc(NC(=O)N2CCC(c3nc4ccccc4[nH]3)CC2)cc1 | 2% | 8 | . | 2% | 0 | -6
CCCC(=O)N1CCN(c2nc3ccc(F)cc3s2)CC1 | 15µM* | 1 | 1% | 12µM* | . | .
CCOC(=O)c1ccc(NC(=O)CSc2nccn2Cc2ccc(OC)cc2)cc1 | 15µM* | -9 | 1% | ? | . | .
Cc1ccc(C(=O)NC2c3ccccc3-c3ccccc32)cc1 | 2.9µM* | -10 | -4% | 3.7µM* | 14 | -8
Clc1ccc(CN2CCc3nc(N4CCN(c5ccccn5)CC4)ncc3C2)cc1 | -20% | -2 | 108% | -20% | . | .
COc1ccc(C)cc1NC(=O)CN1CCN(c2ccc(F)cc2)CC1 | 21µM* | -12 | 6% | 23µM* | -12 | ?
COc1ccc(NC(=O)Nc2ccc3c(c2)C(=O)N([C@H](C)CO)C[C@H](C)[C@@H](CN(C)C(=O)Nc2c(C)noc2C)O3)cc1 | -7% | 0 | 0% | -8% | 7 | -10
O=S(=O)(c1ccccc1)N(CC(O)Cn1c2ccccc2c2ccccc21)c1ccccc1 (stereo not drawn) | ? | 7 | ? | ? | -53* | 18
CCCOc1ccc(Nc2nc(SC)ncc2C(=O)OCC)cc1 | ? | 6 | 0% | 26µM* | . | .
CC(=O)N1CCc2cc(CNC(=O)Nc3ccccc3C(F)(F)F)ccc21 | -16% | -16 | -4% | -11% | . | .
COc1ccc(CN2CCN(C3CCSCC3)CC2CCO)c(C)c1C (stereo not drawn) | 18µM* | -24 | . | 16µM* | -4 | -64*
Cc1cccc2c1-c1sc(C(=O)NCCCN3CCCC(C)C3)cc1CO2 (stereo not drawn) | ? | -10 | 4% | 21µM* | -18 | -76*
COc1ccccc1C=C1SC(=S)NC1=O | ? | 4 | -3% | ? | 0 | 0
CCc1ccc2oc(-c3cccc(NC(=O)c4ccc(-c5cccc([N+](=O)[O-])c5)o4)c3)nc2c1 | . | 11 | -3% | . | . | .
COc1ccccc1-c1c(C)nn2c(C(F)(F)F)cc(-c3ccccc3)nc12 | ? | -10 | 0% | ? | . | .
CCCN(CCC)CCCNC(=O)c1cc2c(=O)n(C)c3ccccc3c2s1 | ? | -25 | 4% | 18µM* | . | .
COc1ccc(NC(=O)c2cc3c(s2)-c2c(C)cccc2OC3)c(OC)c1 | ? | -5 | -11% | 23µM* | . | .
CCCOc1cccc(NC(=O)c2cc(C)oc2C)c1 | 26µM* | 3 | -3% | 16µM* | -14 | 14
Cc1nc(SC2CC(=O)N(c3ccccc3)C2=O)nc2c1CCCC2 (stereo not drawn) | ? | 8 | -1% | -29% | 9 | 24
SMILES | DT40 TDP1 CPT | D3 ag | ClpP mod | DT40 TDP1 no CPT | IL1B secr inh | DRD3 antagonist
COc1ccc(NC(=O)c2c(N)c(C(=O)c3ccc(OC)cc3)n3ccccc23)cc1 | -23% | -9 | 12% | ? | . | .
O=S(=O)(Nc1ccon1)c1ccc(Br)cc1 | -22% | 17 | 0% | 1% | -15 | 20
O=C(C[n+]1cccc(Cl)c1)c1ccc(O)c(O)c1 | 6% | . | 0% | -24% | . | .
Cc1cc(NC(=O)CSc2nc(C3CC3)nc3sc4c(c23)CCC(C)C4)no1 (stereo not drawn) | 16µM* | -2 | 0% | 18µM* | 24 | -14
COc1ccccc1N1CCN(C2CCCN(C(=O)c3cc(C(C)C)on3)C2)CC1 (stereo not drawn) | ? | -2 | 2% | ? | 5 | -62*
O=C(N/N=C/C(Br)=C/c1ccccc1)NC1CCCCC1 | 9.2µM* | 10 | . | 15µM* | -94* | 1
CCCNC(=O)C1(C)CCN(C(=O)c2cc(F)cc(F)c2)C1 (stereo not drawn) | -3% | -14 | 2% | 6% | 16 | -1
O=C(CSC1=Nc2ccccc2N=C(c2ccc(F)cc2)C1)Nc1ccccc1 | ? | -7 | 3% | ? | . | .
COc1ccc(C(CC(=O)c2ccccc2)C2CCCCC2=O)cc1 (stereo not drawn) | 16µM* | 6 | 1% | -29% | -3 | 15
COc1ccc(NC(=O)c2cc3ccccc3cc2O)cc1 | ? | -9 | -3% | ? | -99* | -61*
CCOC(=O)c1ccc(-c2c(C(=O)OCC)oc3cc(O)c(CC)cc3c2=O)o1 | 15µM* | 7 | 1% | 12µM* | 0 | -22
CCOC(=O)c1ccc(NC(=O)c2nc(SC(C)C)ncc2Cl)cc1 | 16µM* | -4 | -4% | 16µM* | . | .
COc1ccc(N(CC(=O)Nc2cccc(C)c2)S(=O)(=O)c2ccc(C)cc2)cc1OC | -7% | -6 | -1% | -22% | 9 | -1
